Source: PubChem BioAssay (Tox21)
Records with an inconclusive call do not appear. Values without a mark were called inactive. Calls of active or inactive are those of the source. Calls come from the whole dose curve; as a rule, active = well fitted cell-killing curve with a large enough effect in the repeat runs; inconclusive = weak or mixed curves, or effect the other way; inactive = flat fitted curve, though single readings scatter.

experiment: cAMP Responsive Elements (CRE) small molecule antagonists, cell-based qHTS assay: qHTS cell viability counter screen (AID 2060913); conditions: CRE-bla HEK293T viability, CellTiter-Glo luminescence, 5 h; series mostly up to 92.4 µM; viability change, negative = cytotoxic: at the top concentration; note: nearly all actives have a fitted effect of over 40% in size
Procedure, shortened: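 CRE-bla HEK293T cells (2,000/well, 18 h) given compound plus NKH477 0.25 uM final for 3 h at 37C; viability counter-screen by CellTiter-Glo luminescence in same wells after 30 min.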
% is set by controls: 0 for no effect and ±100 for the full control effect.

| Structure (SMILES) | viability change, negative = cytotoxic | Potency |
| --- | --- | --- |
| CO[C@H]1O[C@H](CO)[C@@H](O)[C@H](O)[C@H]1O | -12.8% | – |
| CCCCCCCCCCOCC(O)CN (stereo not drawn) | -6.74% [at 42.5 µM] | – |
| COCCOC(=O)c1ccccc1C(=O)OCCOC | -0.474% | – |
| CC(=O)S[C@H](C(=O)N[C@H]1Cc2ccccc2[C@H]2CCC[C@@H](C(=O)O)N2C1=O)C(C)C | -0.527% | – |
| O=C(O)c1nc(Cl)c(Cl)c(Cl)c1Cl | 12.1% | – |
| CCCCOCCOCCO | – | inactive |
| O=c1[nH]c(=O)c2[nH]c(=O)[nH]c2[nH]1 | -5.49% [at 8.39 µM] | – |
| C[C@]12C=CC(=O)C=C1[C@@H](F)C[C@@H]1[C@@H]2[C@@H](O)C[C@@]2(C)[C@H]1CC[C@]2(O)C(=O)CO | -2.51% [at 42.5 µM] | – |
| Cc1ncc[nH]1 | – | inactive |
| Sc1nc(S)nc(S)n1 | 3.17% [at 42.5 µM] | – |
| CCCCCCCCCCc1ccccc1 | -0.592% | – |
| CCOC(=O)C(=O)c1csc(NC=O)n1 | -5.1% [at 42.5 µM] | – |
| OC1CCCc2ccccc21 (stereo not drawn) | 4.14% | – |
| CC(=O)OC(C)C | – | inactive |
| CCOC(=O)c1ccccc1O | -0.987% [at 42.5 µM] | – |
| CCCCCCCCCOS(=O)(=O)O | 6.45% | – |
| O=S(=O)(Cl)c1c(Cl)cccc1Cl | -7.03% | – |
| COCCOCCOCCO | – | inactive |
